The sample as a whole holds a higher share of hits than the screen did.
Shiga inhibitor = Shiga toxin inhibition; Vero cells, Shiga toxin protein synthesis inhibition reporter; inhibition, % at 38.7 µM; actives 9.2% (n = 290,000); AID 2315; in the data active = inhibition mostly above about 28%, no sharp cut-off; inactive = mostly below about 43%; also: 0% is about no effect
Cycloheximide cs = affects cycloheximide protein synthesis inhibition readout, counter-screen; AID 2314; actives 12% (n = 300,000); cell reporter, cycloheximide protein synthesis inhibition counterscreen; max response, %; in the data active = max response mostly above about 13%, no sharp cut-off; inactive = mostly below about 14%; also: read at 38.3 µM for the half of the compounds with a filed dose; 0% is about no effect
AMA1-RON2 inh = AMA1-RON2 (P. falciparum) interaction inhibition. AlphaScreen AMA1-biotinylated RON2 peptide binding. AID 720542. actives 0.2% (n = 360,000). Potency, µM (titrated, usually from 58.2 µM), for inactives: at the top dose activity change, negative = inhibition, actives largely listed as inhibitors;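 also: potency is read from the fitted curve at half-maximal effect; 0% = vehicle wells and -100% = peptide control; nearly all actives have a fitted effect of over 45% in size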
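AMA1 (3D7) with his tag at 25 nM final met compounds first, then biotinylated RON2 peptide at 25 nM; detection used donor plus acceptor beads, 10 µg/mL apiece, read by AlphaScreen after 30 min at room temperature.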
AmpC inh no detg = inhibitors of E. coli AmpC beta-lactamase without detergent; P00811; AmpC nitrocefin hydrolysis, absorbance 480 nm, 0.0001% Triton; Potency, µM (doses to about 57.1 µM), inactives show top-dose activity change, negative = inhibition, hits mostly inhibitors; actives 0.52% (n = 330,000); AID 485341;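 also: potency is read from the fitted curve at half-maximal effect; plate controls were no compound for no effect and no enzyme for full effect; nearly all actives have a fitted effect of over 20% in size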
Target sequence (P00811 whole entry, looked up): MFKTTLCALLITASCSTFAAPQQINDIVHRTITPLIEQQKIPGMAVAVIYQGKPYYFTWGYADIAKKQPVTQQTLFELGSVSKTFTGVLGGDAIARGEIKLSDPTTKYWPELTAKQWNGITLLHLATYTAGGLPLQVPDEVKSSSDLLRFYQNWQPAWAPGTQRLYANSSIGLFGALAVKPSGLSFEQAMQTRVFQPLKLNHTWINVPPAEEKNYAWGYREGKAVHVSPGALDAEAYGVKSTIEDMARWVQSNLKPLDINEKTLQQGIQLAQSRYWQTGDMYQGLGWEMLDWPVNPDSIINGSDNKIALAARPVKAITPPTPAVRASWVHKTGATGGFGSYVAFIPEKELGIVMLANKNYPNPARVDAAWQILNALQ
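AmpC (5.3 nM in the dispensed reagent) in 20 mM phosphate pH 7.0 with 0.01% (detergent screen) or 0.0001% Triton X-100 was preincubated with compounds for 15 min at room temperature. Nitrocefin was then added from an 800 uM solution, and hydrolysis was followed at 480 nm.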
SARS PLP yeast = SARS-CoV PLP inhibition in yeast; S. cerevisiae expressing SARS-CoV PLpro, growth rescue; Potency, µM (top dose mostly 32.9 µM), for inactives: at the highest dose activity, positive = growth rescue, actives largely listed as activators; actives 0.19% (n = 330,000); calls by dose curve; also: potency is read from the fitted curve at half-maximal effect; 0% is about no effect; nearly all actives have a fitted effect of over 55% in size
AmpC detergent = AmpC beta-lactamase inhibition with detergent present | P00811 | AmpC hydrolysis of nitrocefin, absorbance 480 nm, 0.01% Triton | Potency, µM (doses to about 114 µM), for inactives: at the highest dose activity change, negative = inhibition, hits mostly inhibitors | actives 0.041% (n = 370,000) | AID 485294;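 also: potency is read from the fitted curve at half-maximal effect; 0% = no-compound wells and -100% = no-enzyme wells; nearly all actives have a fitted effect of over 25% in size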
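20 mM phosphate pH 7.0 + 0.01% (detergent screen) or 0.0001% Triton X-100; 5.3 nM AmpC reagent; cpd preinc 15 min RT; nitrocefin (800 uM stock) to start; A480 q20 s × 4 min; Activity was normalised to no-enzyme and no-compound control wells.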
* hit, by the source's call; ? = inconclusive; · = no result shown; [ ] = remark or other dose. Unless noted, calls follow the shape of the dose curve; as a rule, active = well fitted curve in the direction sought with a large enough effect; inconclusive = small, poorly fitted or top-dose-only effect, or another doubt; inactive = no such curve, though single readings can be large; an effect the other way counts as inactive or inconclusive.

SMILES	Shiga inhibitor	Cycloheximide cs	AMA1-RON2 inh	AmpC inh no detg	SARS PLP yeast	AmpC detergent
CCOC(=O)c1c(NC(=O)C2=C(C)NC(=S)NC2c2ccc(CC)cc2)sc(C)c1C (centres undefined)	11	11	·	13µM*	5%	-11%
COc1ccc(C(=O)NCC2CCCO2)cc1OC (centres undefined)	12	-2	5%	-4%	-4%	1%
CC1CN(Cc2ccc(C#N)cc2Cl)CC(C)O1 (centres undefined)	20	11	-5%	-8%	?	-12%
O=C(Nc1ccc(Cl)cc1)c1ccc2c(c1)OCO2	49*	30*	17%	-11%	-4%	-6%
O=C(COc1coc(CN2CCc3ccccc3C2)cc1=O)N1CCOCC1	·	·	7%	-9%	-1%	0%
CCOc1ccc2c(c1)OC1(CCC(C)C1)CC2=O (centres undefined)	·	·	22%	·	·	·
O=C(Nc1ccc2c(c1)Cc1ccccc1-2)c1cccnc1	89*	36*	0%	28%	-2%	-8%
O=C(O)C(=O)/C(=C\c1cccc(Cl)c1)c1ccc2ccccc2n1	110*	93*	0%	-19%	-5%	-12%
COC(=O)c1cccc(C(=O)Nc2ccc(C)cc2Br)n1	65*	38*	0%	4%	-2%	-11%
Cc1ccc(OCC(=O)NNC(=O)C2CCN(c3nccc(C)n3)CC2)cc1	1	-3	27%	-1%	?	-10%
CCN(CC)C(=O)c1ccc(-c2nnc(Nc3ccc(C(=O)N(C)C)cc3)c3ccccc23)cc1	-5	-3	-1%	63%	-9%	-13%
CN1CCN(Cc2c(O)ccc3c(-c4ccccc4)cc(=O)oc23)CC1	-28	-1	-1%	13%	-3%	-11%
Cc1cc(C)n(-c2nc(NCCCO)c3c4c(sc3n2)CCCC4)n1	43	18*	7%	160%	-3%	-12%
CCOC(=O)C1(CCc2ccccc2)CCN(C(=O)Cc2nonc2C)CC1	63*	14*	-8%	136%	0%	-12%
Cc1ccc(-c2nnc(NC(=O)c3ccc([N+](=O)[O-])o3)o2)c(C)c1	·	·	38%	-16%	5%	-12%
CCCCOC(=O)N1CCOCCOCCN(C(=O)OCCCC)CCOCCOCC1	-13	1	-5%	136%	-2%	?
O=C(CN1CCN(C(=O)c2cccc(-n3cnnn3)c2)CC1)Nc1ccccc1Cl	·	·	-26%	54%	11%	?
CCN(CC)C(=O)c1cccc(-c2ccc(OC)cc2)c1	49*	25*	17%	16%	-13%	?
O=C(Nc1cccnc1)c1ccc(-c2ccc(Cl)cc2)o1	73*	66*	-2%	-22%	-10%	3%
CCCC(=O)c1ccc(N2CCCCC2)c(F)c1	94*	47*	-3%	-22%	0%	?
OCc1nc2ccc(Cl)cc2[nH]1	-5	-2	0%	3%	0%	-9%
Cc1ccc(NC(=O)Cc2cn(C)c3ccccc23)cc1F	49	14	-4%	-27%	-2%	8%
O=C(CC1N=C2c3ccccc3N=C(SCC(=O)Nc3ccccc3F)N2C1=O)NCc1cccs1 (centres undefined)	·	·	·	·	·	16%
COc1ccc(N2CCC(CNC(=O)Nc3ccc(Cl)cc3)C2)cc1 (centres undefined)	23	14*	?	-55%	-5%	3%
C=CCn1c(COc2ccccc2)nc2ccccc21	44*	29*	-3%	-8%	7%	-17%
SMILES	Shiga inhibitor	Cycloheximide cs	AMA1-RON2 inh	AmpC inh no detg	SARS PLP yeast	AmpC detergent
CCn1c(Cc2ccccc2)nnc1SCc1ccc([N+](=O)[O-])cc1	-14	-3	-17%	-8%	-14%	?
CCCC(=O)NNC(=O)CC(=O)Nc1ccccc1C(=O)O	-13	-2	96%	-6%	0%	-11%
CCOC(=O)C(NC(C)=O)(OCc1ccccc1)C(F)(F)F (centres undefined)	13	-1	0%	-4%	7%	2%
N/C(=N\OC(=O)COc1ccc(Cl)cc1)c1cccnc1	62*	15*	-3%	-19%	-16%	-1%
CS(=O)(=O)N1CCN(c2ccc(NC(=O)c3ccc(Br)o3)cc2)CC1	110*	43*	-3%	-2%	8%	1%
Cc1ccc(-c2nc3cc(N)ccc3o2)c(C)c1	66*	33*	2%	28%	1%	0%
N/C(CN1CCCC1=O)=N\OC(=O)c1ccc(Cl)c(Cl)c1	-6	23*	6%	-12%	9%	-14%
O=C(Cn1nnc2ccccc2c1=O)NCc1ccco1	-4	-3	3%	-16%	8%	-10%
N#C/C(=N\Nc1ccc([N+](=O)[O-])cc1)C(N)=S	88*	41*	26%	-20%	-9%	-6%
Cc1[nH]c(=O)c(C#N)cc1-c1csc(-c2ccccc2)n1	-8	-3	7%	-14%	-1%	-15%
C=CCn1c(SCC(=O)NCCc2ccccc2)nnc1C1CC1	·	·	27%	0%	0%	1%
O=C1/C(=C/c2ccc(O)c(O)c2)SC(=S)N1Nc1ccccc1	31	11	?	25µM*	5%	2%
CCOC(=O)C1(CC2CC2)CCN(Cc2ccc(C(=O)OC)cc2)CC1	-9	-1	-7%	25%	1%	-3%
N#C/C(=C\c1cccs1)c1nc2ccccc2[nH]1	107*	32*	2%[11.6 µM]	-31%	-28%	-4%
O=C(CCc1ccccc1)c1ccc2c(c1)OCCCO2	125*	69*	40%	-16%	-15%	2%
CC(C)c1cc(C(=O)OCC(=O)NC2CC2)c(O)c(C(C)C)c1	·	·	3%	·	·	·
CSc1ccc(C(=O)C2CCCN(S(=O)(=O)N(C)C)C2)cc1 (centres undefined)	-1	0	3%	17%	-1%	0%
CC1(C)C(=O)Nc2ccccc2N1C(=O)CSc1nc(-c2ccccc2)cs1	29	16*	2%	-25%	8%	-4%
CSc1nc2c(cnn2-c2ccc(C)c(C)c2)c(=O)[nH]1	-6	-8	-1%	-20%	1%	?
COc1ccccc1OCc1csc(N)n1	32	5	-25%	1%	2%	8%
COc1cccc2sc(NC(=O)c3ccc4c(c3)OCCO4)nc12	·	·	·	·	·	-8%
Cc1ccc(C)c(N2CCN(C(=O)CN3C(=O)CSc4c3c(C)nn4-c3ccccc3)CC2)c1	·	·	·	·	·	-2%
COCC1CCCCN1Cc1cn[nH]c1-c1ccc2cc(OC)ccc2c1 (centres undefined)	32*	19*	2%	4%	0%	5%
Cc1sc2ncn(CC(=O)NCCCC(=O)N3CCN(Cc4ccc5c(c4)OCO5)CC3)c(=O)c2c1C	-15	-3	-6%	221%	-1%	?
COc1ccccc1NC(=O)CSc1nnc(CCNC(=O)c2ccc(C)cc2)n1C	7	15*	9%	12%	1%	5%

Screening results deposited in PubChem BioAssay by National Center for Advancing Translational Sciences (NCATS).
